These results are taken from PubChem BioAssay (NCATS).

Records with an inconclusive call do not appear. A call without a number means that no potency is given here. Activity calls are given as the source filed them. Calls follow the shape of the dose curve; as a rule, active = well fitted inhibition curve with a large enough effect; inconclusive = small, poorly fitted or top-dose-only effect; inactive = flat fitted curve, though single readings scatter.
Potency is read from the fitted curve at half-maximal effect.

The experiment deals with MCC-26. The experiment in a line: qHTS assay to identify novel small-molecules to repurpose for Merkel cell carcinoma treatment (AID 1296009). Also: nearly all actives have a fitted effect of over 60% in size. The settings on record: MCC and control cell lines, CellTiter-Glo viability, 72 h; series mostly up to 46 µM. The source says: MCC is a rare and aggressive neuroendocrine skin cancer with limited treatment options. Approximately 80% of MCCs have the Merkel cell polyomavirus (MCPyV) DNA integrated into the host genome (virus-positive: VP-MCC) and viral oncogenes drive oncogenesis. The remaining MCCs are virus-negative (VN-MCC) and are caused by UV mutagenesis. To identify novel treatments for VP-MCC and/or VN-MCC we screened three VP-MCC cell lines (WAGA, MKL-1, MKL-2), three VN-MCC cell lines (MCC-13, MCC-26, UISO), and four immortalized, non-transformed control cell lines (HaCaT, HEK293T, CRL7250, NIH-3T3) against ~2,400 compounds in the NCGC Pharmaceutical Collection (NPC) and ~1,900 compounds in the Mechanism Interrogation PlatE (MiPE). Using cell viability as a readout (CellTiter-Glo assay) we found both overlapping and distinct drugs that can be repurposed for the treatment of VP-MCC and VN-MCC.
A high-throughput screen was conducted in 1536-well white flat bottom plates (Corning) on a Kalypsys robotic system. Cell lines WAGA, MKL-1, MKL-2, MCC-13, MCC-26, UISO, HaCaT, HEK293T, CRL7250, and NIH-3T3 were screened against 2 small molecule annotated drug libraries NPC and MIPE in dose response (8 and 11 pt. respectively) measuring cell viability after 72 hours of incubation. […] A 1,536 pintool (Kalypsys) was used to transfer 23 nL of compound in DMSO to the 1,536-well assay plates. After 72 hr incubation at 37 degree celsius, 2.5 uL of CellTiter-Glo (Promega) was dispensed into each well using a BiorapTR. Plates were incubated at room temperature for 10 min, transferred to a ViewLux (PerkinElmer) and the luminescence was recorded using an exposure time of 2 seconds. Relative luminescence units (RLUs) were normalized to in-plate controls (no cells as a positive (cytotoxicity) control, DMSO as negative control) and the normalized data was processed using NCATS in-house software.
On the technique in general: qHTS replaces the single test concentration by a dilution series.
Regarding `CN(C)c1ccccc1CN1CCCN(Cc2ccccc2N(C)C)C1c1ccncc1`, the Potency result was “inactive”.

In the case of `CC(C)n1c(C=C[C@H](O)C[C@H](O)CC(=O)O)c(-c2ccc(F)cc2)c2ccccc21`, the Potency is 20.9 µM (active).

Turning to `CCCCCCCCCCCCCC(=O)N[C@H](CO)[C@H](O)c1ccc([N+](=O)[O-])cc1`, the Potency result was “inactive”.

For the molecule `CN(C)CCOc1cc(-c2cn[nH]c2)ccc1NC(=O)C1COc2ccccc2O1` (stereo not given), the Potency entry was “inactive”.

For `Nc1ncnc2c1c(-c1cccc(OCc3ccccc3)c1)cn2C1CC(CN2CCC2)C1` (stereo not given), the Potency entry is “inactive”.

As to `COc1cc(C=CC(=O)O)ccc1O`, the Potency entry is “inactive”.

In the case of `COc1cc(CNC(=O)CCCCC=CC(C)C)ccc1O`, the Potency result is “inactive”.

As to `CC(C)CNc1ccnc(NCc2csc(-c3ccccc3)n2)n1`, the Potency entry was “inactive”.

Take `COc1ccc2cc1Oc1ccc(cc1)C[C@H]1c3cc(c(OC)cc3CCN1C)Oc1c(OC)c(OC)cc3c1[C@H](C2)N(C)CC3`: the Potency result was “inactive”.

Take `CCOC(=O)c1c(CSc2ccccc2)n(C)c2cc(Br)c(O)c(CN(C)C)c12`: the Potency result is “inactive”.

`COC(=O)N1CCN(Cc2cccc(NC(=O)Nc3ccc(C)nc3)c2F)CC1`: the Potency result was “inactive”.

Turning to `O=c1[nH]c(=O)n([C@H]2C[C@@H](O)[C@@H](CO)O2)cc1I`, the Potency result was “inactive”.

For the molecule `CC(=O)NCCC(=O)N[C@@H](CCC(N)=O)C(=O)N[C@@H](CO)C(=O)N[C@@H](CCC(N)=O)C(=O)N[C@@H](CCC(N)=O)C(=O)N[C@H](C(=O)N[C@@H](Cc1ccccc1)C(=O)N[C@]1(C)CCCCCCC=CCCC[C@@](C)(C(=O)N[C@@H](CCC(N)=O)C(=O)N[C@@H](CC(N)=O)C(N)=O)NC(=O)[C@H](CC(C)C)NC(=O)[C@H](CC(C)C)NC(=O)[C@@H](CCCNC(=N)N)NC(=O)[C@H](Cc2c[nH]c3ccccc23)NC(=O)[C@H](CC(C)C)NC(=O)[C@H](CC(N)=O)NC1=O)[C@H](C)O`, the Potency result was “inactive”.

In the case of `CN1c2ccccc2C(=O)N2CCc3c([nH]c4ccccc34)C21` (stereo not given), the Potency entry is “inactive”.

Turning to `C[C@H]1[C@H](O)O[C@@H]2O[C@@]3(C)CC[C@@H]4[C@H](C)CC[C@@H]1[C@@]24OO3`, the Potency entry is “inactive”.

`CC1=C(C(=O)Nc2cc3cn[nH]c3cc2F)C(c2ccc(C(F)(F)F)cc2)CC(=O)N1` (stereo not given): the Potency result was “inactive”.

Take `CN[C@H]1[C@@H](O[C@@H]2[C@H](O[C@@H]3[C@@H](O)[C@@H](O)[C@@H](N=C(N)N)[C@@H](O)[C@@H]3N=C(N)N)O[C@H](C)[C@@]2(O)C=O)O[C@@H](CO)[C@@H](O)[C@H]1O`: the activity change, negative = cytotoxicity was -1.52% [at 9.22 µM] (inactive).

As for `NC(N)=Nc1nc(CSCCC(N)=NS(N)(=O)=O)cs1`, the Potency entry was “inactive”.

With `CCCCn1c(=O)n(Cc2ccccc2F)c(=O)c2[nH]c(Cc3ccc(NC(C)=O)cc3)nc21`, the Potency result was “inactive”.

Regarding `Cn1cc(-c2ccc3nnc(Sc4ccc5ncccc5c4)n3n2)cn1`, the Potency result was “inactive”.

As to `C[C@@H](N)c1ccc(C(=O)Nc2ccnc3[nH]ccc23)cc1`, the Potency result is “inactive”.

For `CNC(=O)[C@H](CC1=CN=C2C=CCC=C12)NC(=O)[C@@H](CC(=O)NO)CC(C)C`, the Potency result was “inactive”.

For `C=C[C@@H]1CN2CCC1C[C@@H]2C(O)c1ccnc2ccc(OC)cc12` (stereo not given in full), the Potency entry was “inactive”.

Consider `CN(C)N=Nc1nc[nH]c1C(N)=O`, for which the Potency entry is “inactive”.

In the case of `CC1CNc2c(cccc2S(=O)(=O)N[C@@H](CCCN=C(N)N)C(=O)N2CC[C@@H](C)C[C@@H]2C(=O)O)C1` (stereo not given in full), the Potency entry is “inactive”.

With `CNC1CCC(N(Cc2cccc(-c3ccncc3)c2)C(=O)c2sc3ccccc3c2Cl)CC1` (stereo not given), the Potency result was “inactive”.

For the molecule `Cc1csc(-c2nnc(Nc3ccc(Oc4ncccc4-c4ccnc(N)n4)cc3)c3ccccc23)c1`, the Potency entry is “inactive”.

For `CCCCOCCOc1nc(-c2ccc(C(=O)O)c(F)c2)sc1C`, the Potency entry is “inactive”.

Regarding `CN[C@@H](C)[C@H]1[C@H](O)C[C@@]2(C)[C@@H]3CC[C@H]4C(C)(C)[C@@H](NC)CC[C@@]45C[C@@]35CC[C@]12C`, the Potency entry is “inactive”.

In the case of `C[C@H]1O[C@@H](n2cc(F)c(=O)[nH]c2=O)[C@H](O)[C@H]1O`, the Potency entry was “inactive”.

As to `NC1(C(=O)N[C@@H](CCO)c2ccc(Cl)cc2)CCN(c2ncnc3[nH]ccc23)CC1`, the Potency result was “inactive”.

With `O=C(Nc1ncc(SCCN2CCCC2)s1)[C@]1(c2ccc(S(=O)(=O)C3CC3)cc2)C[C@@H]1C1CCCCC1`, the Potency result was “inactive”.

Regarding `NC[C@H]1O[C@H](O[C@@H]2[C@@H](O)[C@@H](O[C@H]3O[C@H](CO)[C@@H](O)[C@H](N)[C@@H]3O)[C@H](N)C[C@@H]2N)[C@H](O)[C@@H](O)[C@H]1O`, the Potency result is “inactive”.

Turning to `COc1ccc2c(c1)c(C1=C(c3c[nH]c4ccccc34)C(=O)NC1=O)cn2CCCN(C)C`, the Potency result is “inactive”.

Take `OC[C@H]1O[C@@H](Oc2ccc(O)cc2)[C@H](O)[C@@H](O)[C@H]1O`: the Potency result is “inactive”.

Turning to `O=C(NCCCCN1CCOCC1)c1cc2ccccc2o1`, the Potency entry is “inactive”.

`CN1CC(=O)N2C(Cc3c([nH]c4ccccc34)[C@H]2c2ccc3c(c2)OCO3)C1=O` (stereo not given in full): the Potency entry was “inactive”.

Take `O=C(Nc1ccccc1)Nc1ccc(-c2ccc(C(=O)[C@H]3CCC[C@H]3C(=O)O)cc2)cc1`: the Potency result is “inactive”.

For the molecule `CC=C(C(=CC)c1ccc(O)cc1)c1ccc(O)cc1`, the Potency result is “inactive”.

For the molecule `CCCC1OC2C[C@@H]3[C@H]4CCC5=CC(=O)C=C[C@]5(C)[C@H]4C(O)C[C@]3(C)[C@]2(C(=O)CO)O1` (stereo not given in full), the Potency result is “inactive”.
